# Screens deposited in PubChem by National Center for Advancing Translational Sciences (NCATS).
# BAZ2B block = blocks human BAZ2B. AlphaScreen BAZ2B-H3K14Ac peptide displacement. Potency, µM (series often up to 114 µM), for inactives: at the top dose activity change, negative = inhibition, actives largely listed as inhibitors. 360,000 compounds, 4.4% hits; also: potency is read from the fitted curve at half-maximal effect; % is scaled to controls: 0 for no effect and ±100 for the full control effect; nearly all actives have a fitted effect of over 60% in size
#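 Inhibition is scored as reduced AlphaScreen emission. The BAZ2B/b-H3(5-23)K14Ac complex (50 nM each) in PBS pH 7.4, 0.01% Tween-20 meets compound (up to 110 uM) for 30 min at RT before bead addition.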
# JMJD2A Tudor inh = inhibitors of human JMJD2A Tudor domain | O75164 | AlphaScreen JMJD2A-Tudor / H3K4me3 peptide binding | Potency, µM (doses to about 114 µM), for inactives: at the highest dose activity change, negative = inhibition, hits mostly inhibitors | 390,000 compounds, 4.4% hits; also: potency is read from the fitted curve at half-maximal effect; % is scaled to controls: 0 for no effect and ±100 for the full control effect; nearly all actives have a fitted effect of over 50% in size
# PLK1 PBD block = blocks phosphopeptide binding to human PLK1 polo-box domain; P53350; Plk1 PBD binding of FITC phosphopeptide, fluorescence polarization; AID 720504; 360,000 compounds, 2.8% hits; Potency, µM, without a hit: max response, negative = inhibition, hits mostly inhibitors; also: potency is read from the fitted curve at half-maximal effect; series mostly up to about 57 µM; % is scaled to controls: 0 for no effect and ±100 for the full control effect; nearly all actives have a fitted effect of over 65% in size
# G9a inh = blocks human histone lysine methyltransferase G9a; 350,000 compounds, 8.8% hits; Potency, µM (top dose mostly 102 µM), without a hit: top-dose activity, negative = inhibition, actives largely listed as inhibitors; G9a H3K9 monomethylation, AlphaScreen, 2 h; AID 504332; Q96KQ7; also: potency is read from the fitted curve at half-maximal effect; % is scaled to controls: 0 for no effect and ±100 for the full control effect; nearly all actives have a fitted effect of over 75% in size
# Target sequence (Q96KQ7 913-1193 limits assumed): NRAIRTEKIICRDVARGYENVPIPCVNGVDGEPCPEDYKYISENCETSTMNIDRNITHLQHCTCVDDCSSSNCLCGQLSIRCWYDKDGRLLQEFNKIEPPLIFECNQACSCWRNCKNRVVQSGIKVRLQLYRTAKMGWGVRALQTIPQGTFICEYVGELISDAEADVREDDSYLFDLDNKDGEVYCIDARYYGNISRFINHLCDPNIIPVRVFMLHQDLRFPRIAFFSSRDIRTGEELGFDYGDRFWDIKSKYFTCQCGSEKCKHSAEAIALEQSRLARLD
#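 G9a (20 nM) was preincubated 15 min with compound, then reacted 2 h at room temperature with 500 nM biotin-H3K9 peptide and 20 µM SAM. Monomethyl-H3K9 detected by AlphaScreen using anti-H3K9me1 antibody.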
# PI5P4Ka inh = inhibitors of human PI5P4K alpha. PI5P4Kalpha enzyme, ADP-Glo luminescence, 60 min; stronger effect = lower value. max response, %. 330,000 compounds, 1.2% hits. AID 652105; active = max response of -50% or lower; inconclusive = between -30% and -50%; inactive = -30% or higher; also: value at the top dose of about 77 µM; % is scaled to controls: 0 for no effect and ±100 for the full control effect
#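 qHTS, 1536-well: enzyme/substrate mix, compound by pin tool, 5 microM ATP final; RT 60 min; ADP-Glo reagents 1 (45 min) then 2 (30 min); luminescence.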
# HP1b chromo inh = blocks HP1-beta chromodomain binding to methylated histone tails; 390,000 compounds, 0.56% hits; Potency, µM (series often up to 114 µM), for inactives: top-dose activity change, negative = inhibition, hits mostly inhibitors; AlphaScreen HP1-beta / biotin-H3K9me3 peptide binding; P83916; also: potency is read from the fitted curve at half-maximal effect; nearly all actives have a fitted effect of over 70% in size
# Target sequence (P83916 whole entry, looked up): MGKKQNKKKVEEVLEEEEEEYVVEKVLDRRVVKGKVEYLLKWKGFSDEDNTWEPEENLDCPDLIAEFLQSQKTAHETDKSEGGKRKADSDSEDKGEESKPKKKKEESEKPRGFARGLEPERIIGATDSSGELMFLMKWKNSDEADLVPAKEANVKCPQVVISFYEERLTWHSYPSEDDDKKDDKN
#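 Compound inhibition of the preformed complex between 50 nM HP1-beta and 50 nM biotinylated H3K9me3 peptide was read by AlphaScreen. Buffer was PBS pH 7.4 with 0.01% Tween-20. Incubations ran 30 min at room temperature, with 10 ug/mL donor/acceptor beads.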
# An asterisk follows results filed as active; ? = inconclusive; nt = no result shown; [ ] = remark or other dose. Sampled rows, rich in hits. Any-hit rate of the full collection: about 12%. Unless noted, calls follow the shape of the dose curve; as a rule, active = well fitted curve in the direction sought with a large enough effect; inconclusive = small, poorly fitted or top-dose-only effect, or another doubt; inactive = no such curve, though single readings can be large; an effect the other way counts as inactive or inconclusive.
SMILES,BAZ2B block,JMJD2A Tudor inh,PLK1 PBD block,G9a inh,PI5P4Ka inh,HP1b chromo inh
O=C(O)c1cccc(NC(=O)c2ccc(N3C(=O)c4ccc(C(=O)Nc5cccc(C(=O)O)c5)cc4C3=O)cc2)c1,-12.2%,-14.8%,-4.2%,0.7%,-50.7*,29.7%
CC(c1ccccc1)n1c(Cn2ncc3ccccc3c2=O)n[nH]c1=S (stereo not given),-25.3%,31.6µM*,1.5%,3.55µM*,-11.2,53.4%
CSc1cccc(NC(=O)c2cc3c(COC(C)=O)cnc(C)c3oc2=O)c1,-15.7%,-12.9%,nt,0.0%[12.7 µM],nt,14.8%
CCCCCc1nnc(NC(=O)Cc2ccc([N+](=O)[O-])cc2)s1,-2.4%,-31.7%,?,44.7µM*,-15.9,6.2%
Cc1ccc(S(=O)(=O)N2CCOCC2)cc1NC(=O)c1cc(-c2ccccn2)nc2ccccc12,-15.0%,-4.4%[11.4 µM],?,nt,4.8,6.4%
O=C(COC(=O)C1C2CC3OC(=O)C1C3C2)Nc1ccccc1 (stereo not given),7.3%,-4.1%,-18.0%,50.1µM*,5.4,6.6%
O=C(COC(=O)c1ccccn1)c1ccc([N+](=O)[O-])cc1,11.2µM*,25.1µM*,-16.4%,11.2µM*,?,29.2%
CC12CCC(C(=O)NCc3ccc4c(c3)OCO4)(C(=O)C1=O)C2(C)C (stereo not given),-21.8%,0.9%,-8.7%,44.7µM*,-7.5,28.5%
O=C(CCc1nc2ccccc2c(=O)[nH]1)Nc1cc(Cl)ccc1N1CCCC1,6.3%,-6.8%,-1.3%,14.1µM*,-2.0,35.1%
N#Cc1nc(NCC2CC2)nc(Nc2ccccc2)n1,nt,-6.2%,nt,nt,nt,nt
Clc1ccccc1-c1nnc2sc(CCc3ccccc3)nn12,0.7%,?,7.52µM*,4.47µM*,nt,?
CCCCn1c(NC(=O)c2ccccc2)nc2ccccc21,44.5%,0.0%,0.3%,69.6%[59 µM],nt,52.6%
O=C(c1cccc([N+](=O)[O-])c1)c1ccc2[nH]c(=O)[nH]c2c1,-12.0%,-6.3%,-10.7%,79.4µM*,-16.4,23.9%
O=C(Cc1cccc(NC(=O)C2CCN(C(=O)C3CCCCC3)CC2)c1)Nc1cccc(C(=O)N2CCCC2)c1,0.7%,-11.3%,9.8%,18.0%[2.33 µM],0.6,30.8%
COc1ccc(CN(C)CC(=O)Nc2c(C)cccc2C)c(OC)c1,-15.4%,-12.6%,-6.1%,-16.3%,10.3,9.2%
CCOC(=O)N1CCN(C2=C(NS(=O)(=O)c3ccccc3)C(=O)c3ccccc3C2=O)CC1,31.6µM*,?,-23.5%,35.5µM*,2.9,?
CCc1cc2c(nc1CC)CCN(CC/C(C)=N/OC[C@H]1O[C@H](c3ccccc3)C=C[C@@H]1Oc1ccc(OC)cc1)C2,?,nt,nt,44.7µM*,nt,nt
CC(C)(C)S(=O)(=O)/C(C#N)=N/Nc1ccc(Cl)cc1,?,?,-15.2%,35.5µM*,0.9,2.5%
CCOC(=O)c1ccc(NC(=O)Cn2c(=O)cc(C(F)(F)F)c3c(C)nn(C)c32)cc1,-1.9%,-15.0%,nt,4.9%[59 µM],nt,-5.9%
O=C(CCC(=O)OCc1ccc(Br)cc1)Nc1ccccc1,7.6%,50.1µM*,26.7µM*,11.5%[59 µM],-10.4,16.0%
Cc1ccc(Nc2nnc(SCc3cc(=O)n4ccsc4n3)s2)c(C)c1,-4.2%,-27.2%,-12.4%,35.5µM*,nt,6.0%
O=C(Nc1nc2c(s1)CCCC2)c1cccnc1,-17.2%,-27.8%,-11.4%,11.5%[12.7 µM],nt,6.6%
CC1(C(=O)O)CCCN1C(=O)c1ccc(Cl)cc1Cl (stereo not given),nt,nt,-4.0%,nt,6.8,nt
S=c1[nH]nc(-c2ccco2)n1/N=C/C=C/c1ccco1,?,3.55µM*,-26.5%,1.41µM*,-68.7*,?
CCCCNC(=S)NCCN1CCCCC1,4.1%,1.58µM*,-5.5%,2µM*,-2.4,?
SMILES,BAZ2B block,JMJD2A Tudor inh,PLK1 PBD block,G9a inh,PI5P4Ka inh,HP1b chromo inh
O=c1[nH][nH]c2c1[C@H](c1ccc(F)cc1)O[C@H](CCC(F)(F)F)C2,nt,nt,7.52µM*,nt,3.5,nt
COc1cc(/C=C(\C#N)c2nc3ccccc3n2C)cc(OC)c1OC,10.1%,-17.6%,nt,-5.9%[59 µM],nt,22.6%
Cc1ccc(C)c(NS(=O)(=O)c2ccc3c(c2)n(C)c(=O)n3C)c1,3.3%,-17.9%,nt,1.8%[59 µM],nt,15.0%
Cc1nnc(N/N=C/c2ccccc2O)n1N,39.8µM*,?,-0.1%,-6.0%,1.0,38.3%
O=C(O)c1ccc2c(c1)C1C=CCC1C(c1ccncc1)N2 (stereo not given),56.2µM*,-3.2%,0.8%,?,-4.1,26.8%
CCC1CCc2nc3sc(C(=O)Nc4ccc(C)cc4)c(N)c3cc2C1 (stereo not given),-1.1%,-10.7%,nt,6.2%[59 µM],nt,22.6%
O=C(CN1C(=O)NC2(CCCC2)C1=O)NNC(=O)c1ccc(Br)cc1,9.0%,3.16µM*,-1.2%,4.3%,-5.6,34.7%
CCN1CCN(c2cc(N3CCN(C(=O)c4ccco4)CC3)c3c4c(onc24)-c2ccccc2C3=O)CC1,11.2µM*,28.2µM*,39.7%,17.8µM*,-15.5,?
CCOC(=O)c1c(S(=O)(=O)N2CCCC(C(=O)N3CCN(c4ccccc4)CC3)C2)c(C)n(C)c1C (stereo not given),-29.7%,?,nt,-1.8%[59 µM],nt,-11.1%
COc1ccc(C)cc1S(=O)(=O)Nc1cccc(-c2ccc(N3CCCC3)nn2)c1,1.4%,-7.0%,nt,-4.0%[59 µM],nt,19.0%[57 µM]
Cc1c(C(=O)NC2=NCCS2)cccc1[N+](=O)[O-],3.3%,-9.1%,-9.5%,40.6%,-6.2,-2.5%
CCc1ccc([C@@H]2CC=C(C(=O)O)[C@H](c3ccccc3)N2S(=O)(=O)c2ccc(C)cc2)cc1,-1.0%,-9.3%,?,9.4%[2.33 µM],-2.1,40.9%
COc1ccc(C(=O)Nc2sc3c(c2C(=O)O)CC(C)(C)OC3)cc1,7.9%,-13.9%,1.1%,-2.5%[59 µM],-7.7,22.1%
CS(=O)(=O)O/N=C1\CCCCC1c1ccc([N+](=O)[O-])cc1[N+](=O)[O-] (stereo not given),-19.5%,-7.0%,-23.7%,39.8µM*,1.4,21.7%
CC(=O)Oc1ccc2c(C)cc(=O)oc2c1,7.9%,12.1%,-3.7%,0.3%[59 µM],-3.7,37.9%
